Screening results (PubChem)
Kir21 block – inhibitors of mouse Kir2.1 inward-rectifier potassium channel. AID 1672, 2009. Inward rectifier potassium channel 2 (Mus musculus), P35561. HEK293-Kir2.1, FluxOR thallium flux fluorescence; active compounds read low. B-score at 10 µM. 310,000 tested, 0.85% active;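 active = fluorescence ratio B-score at or below minus 3 SD of library scores, with starting-brightness B-score within 2 SD, cut at about -4.2 in these data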;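 note: channel flux triggered by added potassium and thallium sulfate stimulus; B-score of peak minus minimum fluorescence over baseline after thallium stimulus; more negative B-score means stronger Kir2.1 block with less thallium influx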
CHT inh – inhibitors of human choline transporter CHT; High affinity choline transporter 1 (Homo sapiens), Q9GZV3; CHT-expressing cells, membrane potential dye, choline response; active compounds read low; B-score at 10 µM; 310,000 tested, 0.86% active; AID 488975, 2010;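 active = B-score over 3 SD under the library average, and starting fluorescence ratio not unusually high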;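 note: choline stimulus applied at its EC90 after an EC20 pre-addition; B-score computed on integrated fluorescence ratio after choline addition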
Target sequence (Q9GZV3 whole entry, looked up): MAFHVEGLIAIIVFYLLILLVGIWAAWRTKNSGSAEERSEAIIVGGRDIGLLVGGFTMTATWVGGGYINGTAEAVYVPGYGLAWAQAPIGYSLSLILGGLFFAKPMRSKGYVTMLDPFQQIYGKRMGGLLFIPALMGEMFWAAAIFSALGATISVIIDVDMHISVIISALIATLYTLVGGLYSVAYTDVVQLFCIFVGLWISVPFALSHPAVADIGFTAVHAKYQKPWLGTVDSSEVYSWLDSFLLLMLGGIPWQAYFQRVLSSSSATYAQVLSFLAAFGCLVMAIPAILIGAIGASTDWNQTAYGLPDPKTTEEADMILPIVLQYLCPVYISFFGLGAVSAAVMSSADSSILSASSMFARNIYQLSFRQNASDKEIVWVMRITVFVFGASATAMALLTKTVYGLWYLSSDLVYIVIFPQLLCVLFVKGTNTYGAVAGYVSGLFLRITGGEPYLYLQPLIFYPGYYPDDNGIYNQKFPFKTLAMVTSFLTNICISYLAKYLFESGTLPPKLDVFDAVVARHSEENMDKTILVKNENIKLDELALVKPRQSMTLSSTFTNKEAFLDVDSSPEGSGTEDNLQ
H9c2 TAG inh – inhibitors of triacylglycerol accumulation, primary screen, cell-based, uHTS, fluorescence, H9c2 | AID 651582, 2012 | H9c2 cells, Nile Red lipid (TAG) fluorescence; cells loaded with 200 µM oleic acid | inhibition, % at 12.5 µM | 230,000 tested, 0.66% active;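 active = pattern-corrected inhibition of lipid staining of at least 50% with the nuclear-stain viability signal not falling by more than 50%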;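 note: 0% = DMSO wells and 100% = triacsin C control wells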
CHT PAM – CHT positive allosteric modulators, primary screen, cell-based, membrane potential dye, choline EC20 | High affinity choline transporter 1 (Homo sapiens), Q9GZV3 | CHT-expressing cells; active compounds read high; LV-AA mutant CHT in HEK293 cells | B-score at 10 µM | 310,000 tested, 0.49% active | AID 488977, 2010;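 active = initial fluorescence not abnormally high and integrated response B-score, plate-corrected, over 3 SD above library mean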
CHT act confirm – CHT activators, confirmation, cell-based, membrane potential dye, duplicate; shares compounds with CHT PAM; CHT-expressing cells, membrane potential dye fluorescence (FDSS); % of choline EC20–EC90 response window; HEK293 expressing CHT LV-AA mutant; choline added at its EC20; activation, % at 10 µM; 2,500 tested, 91% active; AID 504833, 2011;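 active = primary screen active, with duplicate mean activation above negative control mean plus 3 SD, cut at about 11% in these data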
HEK293 MP dye – membrane potential response in parental HEK293 cells, counter-screen for CHT activator project, cell-based, membrane potential dye; shares compounds with CHT PAM; membrane potential dye fluorescence (FDSS); measured after EC20 choline addition; ratio readout change at 10 µM, hits read low; 2,500 tested, 62% active; AID 623908, 2012;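 active = duplicate-averaged ratio beyond 3 SD from buffer wells, up or down, though filed actives are nearly all decreases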
The depositor's hits bear a star; i = inactive; . = no result shown. This is a sample that favours compounds with a hit; in the whole collection about 2% have one here.

SMILES	Kir21 block	CHT inh	H9c2 TAG inh	CHT PAM	CHT act confirm	HEK293 MP dye
Cc1nn(Cc2ccc(Cl)cc2Cl)c(Cl)c1C(=O)O	-2.8	i	3	i	.	.
CN(C)c1ccc(/C=C2/C(=N\O)C3CCN2CC3)cc1	1.2	i	-11	i	.	.
Fc1ccc(C[n+]2c(-c3ccccc3)cc(-c3ccccc3)cc2-c2ccccc2)cc1	-9.3*	i	.	8.2*	32*	i
CN(C)c1cc[n+](CC(O)C[n+]2ccc(N(C)C)cc2)cc1	-0.15	i	5	7.7*	35*	-71*
CC1C(c2cccs2)=[N+]([O-])C(C)(C(=O)c2ccc(Cl)cc2)N1O (stereo unspecified)	0.42	i	33	i	.	.
COc1ccc2c3c([nH]c2c1)C(C)=NCC3	-0.74	i	-7	i	33*	-43*
CCCC[N+]12CCC(CC1)C(=C(c1ccccc1)c1ccccc1)C2	-0.59	i	.	9.4*	61*	i
CC[n+]1c(/C=C/C=C/c2ccc(N(C)C)cc2)sc2ccccc21	-4	i	22	i	.	.
O=[N+]([O-])c1ccc2nc(N3CCNCC3)ccc2c1	0.54	i	.	11*	37*	-51*
Cn1c(O)c(/C=N/c2ncccn2)c(=O)n(C)c1=O	0.37	i	.	i	38*	-36*
CN1CCN(c2ccc([N+](=O)[O-])c(SCCO)c2)CC1	-1	i	9	6.8*	37*	-65*
CCOc1nc(NC(C)C)nc(N2CC3CC(C2)c2cccc(=O)n2C3)n1 (stereo unspecified)	0.79	i	.	i	.	.
O=C(C[N+]12CCC(CC1)C(C(O)(c1ccccc1)c1ccccc1)C2)c1ccc(Br)cc1 (stereo unspecified)	-0.4	i	1	i	30*	-22*
CCN(CC)C(=O)c1ccc(NC(=O)COC(=O)c2ccc(Cl)s2)cc1	.	.	4	.	.	.
CN1CCN(c2nc(N(C)C)oc(=O)c2C#N)CC1	0.65	i	1	i	54*	-47*
CCC[N+]12CCC(CC1)C(=C(c1ccccc1)c1ccccc1)C2	0	i	.	6.5*	16*	i
c1cc2c(cc1[C@H]1OC[C@H]3[C@@H]1CO[C@H]3c1ccc3c(c1)OCO3)OCO2	.	.	5	.	.	.
CN1CCN(c2ccc([N+](=O)[O-])c(NCC3CCCO3)c2)CC1 (stereo unspecified)	0.98	i	.	6.3*	52*	-51*
COc1c2c(cc3c1OCO3)CCN(C)C2	.	i	5	i	.	.
CN1CCN(c2ccc([N+](=O)[O-])c(NCc3ccco3)c2)CC1	-0.61	i	.	i	.	.
O=c1c2ccccc2nc(-c2cccs2)n1-c1ccccc1	-1.8	i	3	i	.	.
C[n+]1ccc(-c2ccccc2)c2ccccc21	1.2	i	-37	8.6*	85*	-70*
COC(=O)C1=C(c2cccc(OCc3ccccc3)c2)C[C@@H]2CC[C@H]1N2C(=O)NCc1ccccc1C(F)(F)F	.	.	22	.	.	.
CC(C)(C)C(=O)NC1CCSC1=O (stereo unspecified)	-0.06	i	.	i	.	.
OC(Cn1c2ccccc2c2ccccc21)C[n+]1cccc2ccccc21 (stereo unspecified)	-5.2*	i	.	i	39*	-38*
SMILES	Kir21 block	CHT inh	H9c2 TAG inh	CHT PAM	CHT act confirm	HEK293 MP dye
Cc1cccc(NP(=O)(Oc2ccccc2F)Oc2ccccc2F)c1	-1	i	.	i	23*	i
O=C1CC(N2CC2)C(=O)N1c1ccccc1 (stereo unspecified)	.	.	7	.	.	.
CNC(=O)Oc1cccc2c1OC(C)(C)O2	.	.	1	.	.	.
COc1cc2c(cc1OC)-c1c3c(cc4c1[C@@H](C2)N(C)CC4)OCO3	-0.38	i	53*	i	42*	-48*
O=C1NC(=O)N(c2ccccc2F)C(=O)/C1=C/c1ccc(Sc2nc3ccccc3[nH]2)o1	.	i	.	i	.	.
COc1cccc(C2CCN(C)C2)c1 (stereo unspecified)	.	.	-2	.	.	.
